Results filed as inconclusive are left out. The source made the active and inactive calls. The call rests on the fitted dose curve; in most records, active means well fitted cell-killing curve with a large enough effect; inconclusive means small, poorly fitted or top-dose-only effect; inactive means flat fitted curve, though single readings scatter.

Experimental findings from PubChem BioAssay (NCATS) are described below.
On the % scale 0 is the no-effect control and ±100 the full control effect; potency means the concentration at half of the fitted maximal effect.

This assay in a line: Cell Viability - LYMP2-021 (AID 974).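 Further: compound exposure lasts 24 hours at 37 °C; nearly all actives have a fitted effect of over 55% in size.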 The settings on record: LYMP2-021 lymphoblastoid cells viability; series mostly up to 92.2 µM; activity change, negative = cytotoxicity: at the top concentration. The text has this:
NIH Chemical Genomics Center [NCGC]
NIH Molecular Libraries Screening Centers Network [MLSCN]
National Institutes of Environmental Health Sciences [NIEHS]
National Toxicology Program [NTP]
We have developed a 1536-well cell-based assay for quantitative high throughput screening (qHTS) against a number of cell lines to determine in vitro cytotoxicity of small molecules. This particular assay uses a human lymphoblastoid cell line (LYMP2-021) purchased from Coriell Institute for Medical Research.
NCGC Assay Protocol Summary:
The CellTiter-Glo luminescent cell viability assay (Promega) is a homogeneous method to measure the number of viable cells in culture. The end point readout of this assay is based on quantitation of intracellular ATP, an indicator of metabolic activity, using the luciferase reaction. Luciferase catalyzes the oxidation of beetle Luciferin to oxyluciferin and light in the presence of ATP. The luminescent signal is proportional to amount of ATP present.
Using the CellTiter-Glo luminescent cell viability assay, the amount of cellular ATP was measured in the lymphoblastoid cell line with complete culture medium following compound treatment for 24 hours. The assay was performed in opaque white Kalypsys 1536-well plates. In the screen, tetraoctylammonium bromide was used as positive control. Library compounds were measured for their ability to cause acute toxicity in the cell line, as reflected by a decrease in intracellular ATP levels, in a concentration-dependent manner. […] AC50 values were determined from concentration-response data modeled with the standard Hill equation.
qHTS protocol for CellTiter Glo lymphoblastoid cellular assay
[Step] [Parameter] [Value] [Description]
1. Reagent; 5 uL; 2500 lymphoblastoid cells/well
2. Time; 5 hr; 37 C incubation
4. Controls; 23 nL; Tetraoctylammonium bromide 6.4pM to 92 uM
5. Time; 24 hr; 37 C incubation
6. Reagent; 5 uL; CellTiter Glo reagent
7. Time; 30 min; Room Temperature
8. Detection; Luminescence; Viewlux plate reader
Keywords: cell viability, cytotoxicity, lymphoblastoid cell line, luminescence, NTPHTS, NTPHTS_NCGC, NIEHS, DSSTox, MLSMR, MLSCN, NIH Roadmap, qHTS, NCGC
As for `CC(C)(C)c1ccc(O)c(O)c1`, the Potency is 31.6 µM (active).
`CC(C)C(C)(C)C(C)(C)C(C)(C)S`: the “activity change, negative = cytotoxicity” value was 2.91% (inactive).
As to `CCCCCCCCCCCCCCCC[n+]1ccccc1`, the Potency was 25.1 µM (active).
Turning to `O=C(Oc1ccccc1)c1ccccc1O`, the “activity change, negative = cytotoxicity” value is 6% (inactive).
Still for that read-out and setting: with `O=C(c1ccccc1)c1ccccc1` the figure was -0.272% (inactive).
As to `Nc1ccc(O)cc1`, the Potency is 31.6 µM (active).
With `c1ccc2occc2c1`, the “activity change, negative = cytotoxicity” value is -2.66% (inactive).
On the same count and under the same terms, to `Nc1cccc2c(N)cccc12` belongs -9.39% (inactive); to `Cc1cc(C(C)(C)C)c(O)c(C(C)(C)C)c1`, -9.21% (inactive).
As for `CCCCC(CC)COC(=O)c1ccccc1C(=O)O` (stereo not given), the “activity change, negative = cytotoxicity” value is -10.8% (inactive).
Turning to `C1=CC2C3C=CC(C3)C2C1` (stereo not given), the “activity change, negative = cytotoxicity” value is -3.7% (inactive).
Still for that read-out and setting: to `Cc1ccc(O)cc1` belongs -1.63% (inactive); to `O=C(NO)c1ccccc1`, -10.5% (inactive).
In the case of `Nc1c2ccccc2nc2ccccc12`, the Potency is 12.6 µM (active).
With `OCc1c[nH]c2ccccc12`, the “activity change, negative = cytotoxicity” value was -2.34% (inactive).
Consider `CC(C)(c1ccc(O)cc1)c1ccc(O)cc1`, for which the Potency result was “inactive”.
`Brc1ccccc1-c1ccccc1`: the “activity change, negative = cytotoxicity” value is -4.24% (inactive).
Still for that read-out and setting: with `COc1cc(C=O)ccc1O` the figure was -2.38% (inactive); with `CCCC(=O)c1cc(O)c(O)cc1O`, -16.4% (inactive).
On the same count and under the same terms, to `Oc1ccccc1` belongs 0.0326% (inactive).
